Test results reported in PubChem BioAssay (EPA / NIEHS).
Where “and” joins values, the source holds several entries; their conditions need not be identical. Identical values can stand only once. Records with an inconclusive call do not appear. More than one record can exist for a structure, and the calls need not agree. Calls of active or inactive are those of the source. How the source made its calls, unless noted: active means hit-call score of the fitted dose curve at least 0.9, where 1 is the maximum; inconclusive means response in the unintended direction; inactive means score below 0.9.

What was measured:
[1] = TOX21_p53_BLA_p2_viability: Viability Assessment in the Tox21 HCT-116 p53 Agonism Beta-lactamase Assay, Phase 2 (AID 2283591);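 further: compound exposure lasted 16 h at 37 °C; actives lower the ATP signal meaning cytotoxicity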
In short: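 HCT116 p53-bla cells, 4000/well, dosed after 5 h plating (217-fold dilution of DMSO stocks) and incubated 16 h at 37C. Viability taken as cellular ATP by CellTiter-Glo luminescence after 30 min RT; signal loss marks cytotoxicity.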

[2] = biological target: Cellular tumor antigen p53 (Homo sapiens) (UniProt P04637); assay: TOX21_p53_BLA_p2_ratio: Tox21 HCT-116 p53 Agonism Beta-lactamase Assay, Ratio, Phase 2 (AID 2283592)
In short: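 DMSO-normalized, positive-direction endpoint derived from the 460 nm/530 nm FRET ratio in HCT116 p53 beta-lactamase reporter cells exposed 16 h at 37C and loaded with CCF4-AM for 2 h.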

[3] = TOX21_p53_BLA_p3_viability: Viability Assessment in the Tox21 HCT-116 p53 Agonism Beta-lactamase Assay, Phase 3 (AID 2283593);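 further: cells exposed to compound for 16 h before reading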
In short: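 HCT116 cells, 4000/well, dosed 5 h after plating by pin transfer (217-fold dilution from DMSO stock) and incubated 16 h at 37C, 5% CO2. Viability read as ATP luminescence with CellTiter-Glo after 30 min at room temperature.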

[4] = biological target: Cellular tumor antigen p53 (Homo sapiens) (UniProt P04637); assay: TOX21_p53_BLA_p3_ratio: Tox21 HCT-116 p53 Agonism Beta-lactamase Assay, Ratio, Phase 3 (AID 2283596)
In short: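 Cells were seeded at 4000/well, rested 5 h at 37C, then dosed with DMSO compound solutions (217-fold dilution) for 16 h. CCF4-AM substrate was loaded for 2 h at room temperature, and the 460/530 nm emission ratio was fitted for gain of signal versus DMSO.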

[5] = TOX21_p53_BLA_p4_viability: Viability Assessment in the Tox21 HCT-116 p53 Agonism Beta-lactamase Assay, Phase 4 (AID 2283597);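 further: hits lower the luminescence signal meaning cytotoxicity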
In short: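 In this multiplexed secondary endpoint, HCT116 cells (4000 per well, compound at 5 h, 16 h treatment) received CellTiter-Glo after the beta-lactamase read. Luminescence after 30 min RT reflects ATP, and falling signal marks cytotoxicity.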

[6] = biological target: Cellular tumor antigen p53 (Homo sapiens) (UniProt P04637); assay: TOX21_p53_BLA_p5_ratio: Tox21 HCT-116 p53 Agonism Beta-lactamase Assay, Ratio, Phase 5 (AID 2283599)
In short: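 HCT-116 p53-bla cells (4000/well) plated 5 h, dosed with compound (217-fold DMSO dilution) for 16 h at 37 C; CCF4-AM substrate 2 h at room temperature. Activity is the 460/530 nm emission ratio (405 nm excitation), fitted in gain-of-signal direction versus DMSO.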

[7] = TOX21_p53_BLA_p5_viability: Viability Assessment in the Tox21 HCT-116 p53 Agonism Beta-lactamase Assay, Phase 5 (AID 2283600)
In short: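 Here cell health was gauged by ATP levels in wells holding 4000 cells, each treated 16 h with DMSO-delivered compounds at 217-fold dilution; reduced luminescence marked toxicity.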

[8] = CCTE_Harrill_HTTr_Viability_MCF7: CCTE's 6-hour Cell Viability Assessment for the High-Throughput Transcriptomics (HTTr) Platform, in MCF-7 cells cultured in DMEM + 10% fetal bovine serum, Harrill Lab (AID 2284010; active means hit-call score of the fitted dose curve at least 0.9, where 1 is the maximum; inactive means score below 0.9)
In short: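 PI exclusion, high-content imaging; 8-pt dilution series, 6 h exposure; bidirectional fit vs DMSO (neg. ctrl/baseline); gain of signal = loss of membrane integrity.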

[9] = CCTE_Harrill_HTTr_Apoptosis_MCF7: CCTE's 6-hour Apoptosis Assessment for the High-Throughput Transcriptomics (HTTr) Platform, in MCF-7 cells cultured in DMEM + 10% fetal bovine serum, Harrill Lab (AID 2284011; active means hit-call score of the fitted dose curve at least 0.9, where 1 is the maximum; inactive means score below 0.9)
In short: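 Apoptosis in MCF-7 cells grown in DMEM with 10% fetal bovine serum was scored after a six hour exposure by high content imaging of caspase-3/7 activation (CellEvent Caspase 3/7 Green), with DMSO serving as negative control and baseline.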

[10] = ATG_CMV_CIS: Attagene CIS-FACTORIAL HepG2 Assay for human CMV (Internal Marker) (AID 2282928; active means hit-call score of the fitted dose curve at least 0.9, where 1 is the maximum; inactive means score below 0.9;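 further: endpoint acts as a background internal control marker rather than a target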); conditions: HepG2 CMV promoter reporter, transcription factor profiling; actives raise or lower the signal
In short: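 Reporter transcripts from transfected HepG2 cells are isolated after 24 h of chemical dosing, reverse-transcribed and amplified. Fragments labeled with 6-FAM are cut with HpaI and quantified by capillary electrophoresis; DMSO defines baseline.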

[11] = ATG_AP_2_CIS: Attagene CIS-FACTORIAL HepG2 Assay for human Activator Protein 2 (AP-2) (AID 2282932; active means hit-call score of the fitted dose curve at least 0.9, where 1 is the maximum; inactive means score below 0.9); conditions: HepG2 AP-2 cis-reporter, Attagene transcription factor profiling; actives raise or lower the signal
In short: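 Read-out: fluorescent reporter mRNA via RT-PCR and capillary electrophoresis, 24 h post-dose in transiently transfected HepG2. Endogenous factors drive cis-promoter reporters; gain or loss of signal fitted bidirectionally against DMSO.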

[12] = ATG_BRE_CIS: Attagene CIS-FACTORIAL HepG2 Assay for human Bone Morphogenetic Protein (BMP) Response Element (BRE) (AID 2282933; active means hit-call score of the fitted dose curve at least 0.9, where 1 is the maximum; inactive means score below 0.9); conditions: HepG2 BMP response element reporter, Attagene transcription factor profiling; actives raise or lower the signal
In short: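 Read-out: reporter mRNA induction quantified by RT-PCR and capillary electrophoresis after 24 h chemical exposure of transfected HepG2 cells. Endogenous factor activity on the BMP response element; gain or loss fitted against DMSO baseline.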

[13] = ATG_E_Box_CIS: Attagene CIS-FACTORIAL HepG2 Assay for human Enhancer Box (E-box) (AID 2282936; active means hit-call score of the fitted dose curve at least 0.9, where 1 is the maximum; inactive means score below 0.9); conditions: HepG2 E-box cis-reporter transcription, actives raise or lower the signal
In short: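 Transiently transfected HepG2, endogenous TF-driven reporters, 24 h dosing. Readout: RT-PCR plus capillary electrophoresis of fluorescent reporter fragments. Gain or loss of signal fitted bidirectionally against DMSO baseline.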

[14] = ATG_M_61_CIS: Attagene CIS-FACTORIAL HepG2 Assay for M61 Transcription Factor (Internal Marker) (AID 2282937; active means hit-call score of the fitted dose curve at least 0.9, where 1 is the maximum; inactive means score below 0.9); conditions: HepG2 Attagene CIS-FACTORIAL M61 internal marker reporter; actives raise or lower the signal
In short: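 Cells were transfected with reporter units under cis-regulatory promoters, treated with chemicals for 24 h, then lysed for RNA. Reporter transcripts were quantified by RT-PCR and capillary electrophoresis, and activity was fitted bidirectionally against DMSO.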

[15] = ATG_EGR_CIS: Attagene CIS-FACTORIAL HepG2 Assay for human Early Growth Response 1 (EGR1) (AID 2282938; active means hit-call score of the fitted dose curve at least 0.9, where 1 is the maximum; inactive means score below 0.9); conditions: HepG2 Attagene CIS-FACTORIAL EGR reporter mRNA; actives raise or lower the signal
In short: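 Endogenous TF activity in HepG2 liver cells was gauged through cis-promoter reporter constructs transiently transfected. After 24 h dosing, reporter mRNA was quantified by RT-PCR and capillary electrophoresis, and curves fitted in both directions versus DMSO.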

[16] = ATG_M_19_CIS: Attagene CIS-FACTORIAL HepG2 Assay for M19 Transcription Factor (Internal Marker) (AID 2282939; active means hit-call score of the fitted dose curve at least 0.9, where 1 is the maximum; inactive means score below 0.9); conditions: HepG2 Attagene CIS-FACTORIAL M19 internal marker reporter; actives raise or lower the signal
In short: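 Readout: fluorescent reporter-transcript fragments by capillary electrophoresis after RT-PCR. Human HepG2 liver cells carried transfected MRTU constructs reporting endogenous transcription-factor activity; exposure 24 h. Gain or loss of signal fitted relative to DMSO.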

[17] = ATG_Ets_CIS: Attagene CIS-FACTORIAL HepG2 Assay for human Erythroblast Transformation Specific (ETS) (AID 2282941; active means hit-call score of the fitted dose curve at least 0.9, where 1 is the maximum; inactive means score below 0.9); conditions: HepG2 ETS cis-reporter transcription, actives raise or lower the signal
In short: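 Bidirectional fit versus DMSO of reporter mRNA signal, detected by RT-PCR and capillary electrophoresis in HepG2 cells transiently transfected with cis-element reporters and dosed 24 h.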

[18] = ATG_FoxO_CIS: Attagene CIS-FACTORIAL HepG2 Assay for human Forkhead box O (FoxO) (AID 2282943; active means hit-call score of the fitted dose curve at least 0.9, where 1 is the maximum; inactive means score below 0.9); conditions: HepG2 Attagene cis-reporter, FoxO element, mRNA; actives raise or lower the signal
In short: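 Transfected HepG2 reporter cells exposed to test chemical for 24 h; reporter RNA measured by reverse transcription, PCR and fluorescent capillary electrophoresis; curves fitted for increases and decreases against DMSO.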

[19] = biological target: Estrogen receptor (Homo sapiens) (UniProt P03372); assay: NVS_NR_hER: NovaScreen (NVS) Nuclear Receptor Binding Assay for human Estrogen Receptor (ER) (AID 2283348)
In short: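 MCF7-derived receptor extract, radiolabelled ligand, competitive displacement. Read: scintillation counts at 18 h. DMSO = negative control/baseline. Primary 25 uM duplicate; follow-up concentration–response.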

[20] = biological target: Cellular tumor antigen p53 (Homo sapiens) (UniProt P04637); assay: TOX21_p53_BLA_p4_ratio: Tox21 HCT-116 p53 Agonism Beta-lactamase Assay, Ratio, Phase 4 (AID 2283601)
In short: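 HCT-116 p53 beta-lactamase reporter cells (4000/well) preincubated 5 h, then compound (217-fold dilution of DMSO stock) for 16 h at 37C. CCF4-AM substrate added 2 h at room temperature; 460/530 nm emission ratio fitted upward versus DMSO.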

Measured: AC50

Cellular tumor antigen p53 (Homo sapiens), sequence (P04637 whole entry, looked up): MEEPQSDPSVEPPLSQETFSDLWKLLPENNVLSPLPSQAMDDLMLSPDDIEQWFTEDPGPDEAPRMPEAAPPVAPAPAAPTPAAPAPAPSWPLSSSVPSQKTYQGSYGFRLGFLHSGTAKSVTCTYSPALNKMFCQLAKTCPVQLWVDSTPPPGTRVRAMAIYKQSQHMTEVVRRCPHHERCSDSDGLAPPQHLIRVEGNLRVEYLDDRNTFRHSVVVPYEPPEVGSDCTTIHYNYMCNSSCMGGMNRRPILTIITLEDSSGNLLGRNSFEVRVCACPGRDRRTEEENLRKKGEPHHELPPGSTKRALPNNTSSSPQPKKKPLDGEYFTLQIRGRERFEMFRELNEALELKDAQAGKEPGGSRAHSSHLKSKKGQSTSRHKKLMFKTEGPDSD
Estrogen receptor (Homo sapiens), sequence (P03372 whole entry, looked up): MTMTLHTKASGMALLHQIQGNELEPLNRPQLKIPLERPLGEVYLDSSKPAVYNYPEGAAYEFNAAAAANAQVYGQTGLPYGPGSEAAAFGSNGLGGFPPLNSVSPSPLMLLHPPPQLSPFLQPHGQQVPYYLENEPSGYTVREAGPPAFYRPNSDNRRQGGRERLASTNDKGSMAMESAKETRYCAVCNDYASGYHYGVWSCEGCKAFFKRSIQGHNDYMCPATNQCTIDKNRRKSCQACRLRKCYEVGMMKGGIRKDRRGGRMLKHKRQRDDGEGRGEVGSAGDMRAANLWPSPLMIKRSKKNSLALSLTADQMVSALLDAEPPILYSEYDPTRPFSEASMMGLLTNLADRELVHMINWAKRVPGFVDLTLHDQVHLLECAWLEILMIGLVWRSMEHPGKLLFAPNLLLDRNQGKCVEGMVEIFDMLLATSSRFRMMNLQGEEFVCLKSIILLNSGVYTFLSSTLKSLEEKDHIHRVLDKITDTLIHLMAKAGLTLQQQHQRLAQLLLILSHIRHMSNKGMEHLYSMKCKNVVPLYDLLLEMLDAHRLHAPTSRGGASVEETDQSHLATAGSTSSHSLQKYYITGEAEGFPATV

CCCCC(CC)COC(=O)C=Cc1ccc(OC)cc1 (centres undefined)
inactive: [1] | [2] | [3] | [4] | [5] | [6] | [7] | [8] | [9]

C1CN(CCOCCN2CCOCC2)CCO1
inactive: [1] | [4]

CCCCCCOC(=O)CCCCCCCC(=O)OCCCCCC
inactive: [10] | [11] | [12] | [13] | [14] | [15] | [16] | [17] | [18]

CC(=O)CC(=O)OC(C)(C)C
inactive: [19] | [1] | [2] | [3] | [4] | [5] | [6] | [20]

C[Si](C)(C)O[Si](C)(C)O[Si](C)(C)C
not listed: [5] | [8] | [9] | [19]
inactive: all other assays above

Nc1nc(N)c2nc(-c3ccccc3)c(N)nc2n1
active: [1] 85.6 µM | [2] 32.3 µM and 16.7 µM | [4] 33.5 µM | [6] 17.5 µM and 38.9 µM and 28 µM | [20] 26.9 µM and 21.1 µM and 29.1 µM
inactive: [19] | [1] | [2] | [3] | [4] | [5] | [7] | [8] | [9]

CCCC[N+]1(C)CCCC1
inactive: [10] | [11] | [12] | [13] | [14] | [15] | [16] | [17] | [18]

CC/C=C\CCO
not listed: [1] | [3] | [4] | [5] | [19] | [20]
inactive: all other assays above

Cc1c(C(N)=O)cc([N+](=O)[O-])cc1[N+](=O)[O-]
inactive: [1] | [4] | [5] | [6] | [7] | [20]

COc1cc(CNC(=O)CCCC/C=C/C(C)C)ccc1O
inactive: [1] | [2] | [3] | [4] | [5] | [6] | [7] | [20] | [8] | [9]

F[B-](F)(F)F
inactive: [10] | [11] | [12] | [13] | [14] | [15] | [16] | [17] | [18]

CN(C)N=Nc1ccccc1
not listed: [1] | [2] | [3] | [6] | [8] | [9] | [19]
inactive: all other assays above

CC1(O)CSC(C)(O)CS1 (centres undefined)
inactive: [19] | [1] | [2] | [3] | [4] | [6] | [7] | [20]

CCCc1c(OCCCCc2nn[nH]n2)ccc(C(C)=O)c1O
inactive: [11] | [13] | [14] | [15] | [16] | [17] | [18] | [1] | [3] | [4] | [5] | [6] | [7] | [20] | [8] | [9]
active: [10] 135 µM | [12] 180 µM | [2] 73.1 µM and 19.2 µM | [4] 30.1 µM | [6] 26.6 µM | [20] 25.2 µM

CC(C)(C)C(=O)C(=O)O
inactive: [19] | [2] | [6] | [7] | [20]

CC(=O)O[C@]1(C(C)=O)CC[C@H]2[C@@H]3C=C(C)C4=CC(=O)CC[C@]4(C)[C@H]3CC[C@@]21C
inactive: [19] | [1] | [2] | [3] | [4] | [6] | [7] | [20] | [8] | [9]

CC(=O)Oc1ccccc1C(=O)Nc1ncc([N+](=O)[O-])s1
inactive: [1] | [5] | [7] | [20]
active: [1] 10.7 µM | [2] 2.61 µM and 14.1 µM | [3] 4.46 µM and 6.54 µM | [4] 1.19 µM and 15.5 µM | [5] 12.7 µM | [6] 3.18 µM and 22.4 µM | [7] 10.7 µM | [20] 5.33 µM

O=C(OCCOCCO)c1ccccc1Nc1cccc(C(F)(F)F)c1
inactive: [1] | [2]

C[C@@H]1[C@H](O)[C@@H](C)/C=C/C=C/C=C/C=C/C=C/C=C/C=C/[C@H](O[C@@H]2O[C@H](C)[C@@H](O)[C@H](N)[C@@H]2O)C[C@@H]2O[C@](O)(C[C@@H](O)C[C@@H](O)[C@H](O)CC[C@@H](O)C[C@@H](O)CC(=O)O[C@H]1C)C[C@H](O)[C@H]2C(=O)O
inactive: [1] | [2] | [3] | [4] | [5] | [6] | [7] | [20] | [8] | [9]
active: [1] 72.4 µM
